The record followed here is PubChem BioAssay (NCI).

The panel holds about 83,000 compounds, 20% with a hit somewhere; the sample as a whole holds those more often.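 48-hour exposure, single concentration, 96-well plates; percent growth endpoint where 0 means no net growth. Active: below 10.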 A number with no mark means an inactive call. Activity calls are given as the source filed them.

Some test systems named below: SK-MEL-2 melanoma; EKVX NSCLC; SN12C renal; UO-31 renal; TK-10 renal; ACHN renal; CAKI-1 renal; A498 renal; MOLT-4 leukemia; SR leukemia; RPMI-8226 leukemia; OVCAR-8 ovarian; OVCAR-5 ovarian; OVCAR-4 ovarian; SK-OV-3 ovarian; IGROV1 ovarian; OVCAR-3 ovarian; HS 578T breast; NCI/ADR-RES ovarian; CCRF-CEM leukemia.
Common to all, as to assay: NCI-60 one-dose screen, 48 h (100 = growth as untreated, 0 = no growth, -100 = all killed)
Common to all, as to conditions: 10 µM unless noted

Turning to `COc1cc(/C=C/C(=O)c2ccc(Nc3nc(Nc4ccc(F)cc4)nc(Nc4ccc(Cl)cc4)n3)cc2)cc(OC)c1OC`, the growth was 62.6% with SK-MEL-2 melanoma; 74.1% in the experiment on EKVX NSCLC; 70.1% with SN12C renal; 42.4% in the experiment on UO-31 renal; 73.9% in the experiment on TK-10 renal; 78.1% in the experiment on ACHN renal. Also, the growth is 124% with CAKI-1 renal; 79.8% in the experiment on A498 renal; 0.996% (active) with MOLT-4 leukemia; -5.99% (active) in the experiment on SR leukemia; -47.5% (active) in the experiment with RPMI-8226 leukemia; 31.7% with OVCAR-8 ovarian. Besides, the growth was 81.3% in the experiment with OVCAR-5 ovarian; 31.8% in the experiment on OVCAR-4 ovarian; 105% in the experiment with SK-OV-3 ovarian; 54.8% in the experiment on IGROV1 ovarian; 190% in the experiment on OVCAR-3 ovarian; 59.1% in the experiment on HS 578T breast. Besides, the growth with NCI/ADR-RES ovarian was 38.9%.
Turning to `O=C(O)c1ccc2c(c1Cl)C(=O)c1ccccc1C2=O`, the growth was 70.2% in the experiment on SK-MEL-2 melanoma; 20.9% in the experiment on EKVX NSCLC; 98.8% in the experiment on SN12C renal; 93.2% with UO-31 renal; 130% in the experiment on TK-10 renal; 99.1% in the experiment with ACHN renal. The growth in the experiment on CAKI-1 renal is 89.4%; with A498 renal, 111%; with MOLT-4 leukemia, 78.1%; with SR leukemia, 70.7%; with RPMI-8226 leukemia, 104%; with OVCAR-8 ovarian, 118%. The growth with OVCAR-5 ovarian is 102%; in the experiment on OVCAR-4 ovarian, 81.3%; in the experiment on SK-OV-3 ovarian, 102%; with IGROV1 ovarian, 167%; in the experiment with OVCAR-3 ovarian, 99.5%; in the experiment with HS 578T breast, 123%. For the same molecule, the growth in the experiment with NCI/ADR-RES ovarian was 97.5%.
In the case of `COC1=CC(=O)C[C@@H](C)[C@]12Oc1c(Cl)c(OC)cc(OC)c1C2=O`, the growth is 82.7% in the experiment on SK-MEL-2 melanoma; 106% with EKVX NSCLC; 96.5% in the experiment on SN12C renal; 82.7% in the experiment on UO-31 renal; 96.3% with TK-10 renal; 99.9% in the experiment on ACHN renal. Moreover, the growth with CAKI-1 renal was 82.1%; in the experiment with A498 renal, 114%; in the experiment on CCRF-CEM leukemia, 93.9%; in the experiment on OVCAR-8 ovarian, 96.9%; with OVCAR-5 ovarian, 90.7%; with SK-OV-3 ovarian it was 99.2%. Besides, the growth is 89.2% in the experiment with IGROV1 ovarian, 99.8% with OVCAR-3 ovarian, 91.5% with HS 578T breast and 75.5% in the experiment on NCI/ADR-RES ovarian.
`O=C(N=c1oc2ccccc2cc1-c1cc2ccccc2[nH]1)c1ccc(Cl)cc1`: the growth with SK-MEL-2 melanoma is 101%; in the experiment with EKVX NSCLC, 38.9%; in the experiment with SN12C renal, 80.3%; in the experiment with UO-31 renal, 54.5%; in the experiment on TK-10 renal, 53.1%; in the experiment on ACHN renal, 6.82% (active). The growth was 56.2% with CAKI-1 renal; 69.6% in the experiment with A498 renal; 24.7% in the experiment with CCRF-CEM leukemia; 50.5% with OVCAR-8 ovarian; 89.3% with OVCAR-5 ovarian; 57.7% in the experiment on OVCAR-4 ovarian. Besides, the growth in the experiment on SK-OV-3 ovarian is 57.3%; in the experiment with IGROV1 ovarian it was 29.7%; with OVCAR-3 ovarian, 50.5%; with HS 578T breast, 63.3%; in the experiment on NCI/ADR-RES ovarian it was 38.6%.
Consider `O=C(Nc1ccc(-n2cc(-c3ccncc3)c(-c3ccc(Cl)c(O)c3)n2)cc1)N1CCOCC1`, for which the growth in the experiment with SK-MEL-2 melanoma was 110%; with EKVX NSCLC, 102%; in the experiment on SN12C renal, 99.2%; in the experiment with UO-31 renal, 75.6%; in the experiment on TK-10 renal, 117%; in the experiment with ACHN renal it was 97.6%. For the same molecule, the growth with CAKI-1 renal was 105%; in the experiment on A498 renal it was 121%; in the experiment with CCRF-CEM leukemia, 112%; in the experiment with RPMI-8226 leukemia, 106%; with OVCAR-8 ovarian, 105%; with OVCAR-5 ovarian it was 101%. Further, the growth was 104% with OVCAR-4 ovarian; 96.4% in the experiment with SK-OV-3 ovarian; 97.3% with IGROV1 ovarian; 109% in the experiment on OVCAR-3 ovarian; 105% in the experiment on HS 578T breast; 106% with NCI/ADR-RES ovarian.
In the case of `C[n+]1cc2c3c(ccc2c2ccc4cc5c(cc4c21)OCO5)OCO3`, the growth was -77.4% (active) in the experiment with SK-MEL-2 melanoma; -74% (active) with EKVX NSCLC; -53.4% (active) with SN12C renal; -94.6% (active) in the experiment on UO-31 renal; -95.4% (active) in the experiment with TK-10 renal; -92.2% (active) with ACHN renal. The growth in the experiment on CAKI-1 renal was -29.9% (active); with A498 renal, -64.1% (active); in the experiment on CCRF-CEM leukemia, 11.8%; in the experiment with OVCAR-8 ovarian, -79.5% (active); with OVCAR-5 ovarian it was -65.5% (active); in the experiment with SK-OV-3 ovarian, -99.5% (active). Also, the growth was -83.2% (active) in the experiment on IGROV1 ovarian, -93.5% (active) in the experiment with OVCAR-3 ovarian, -2.95% (active) in the experiment with HS 578T breast and -36.4% (active) in the experiment on NCI/ADR-RES ovarian.
For `C#CCOc1nc(C)cc(C)c1C#N`, the growth with SK-MEL-2 melanoma is 111%; in the experiment with EKVX NSCLC, 97.1%; in the experiment with SN12C renal, 104%; with UO-31 renal, 86.5%; in the experiment with TK-10 renal it was 95.9%; with ACHN renal it was 99.7%. Moreover, the growth in the experiment with CAKI-1 renal was 90.6%; with A498 renal, 87.7%; in the experiment on CCRF-CEM leukemia, 109%; in the experiment on SR leukemia, 91.8%; with RPMI-8226 leukemia it was 111%; with OVCAR-5 ovarian, 95.1%. Also, the growth in the experiment with OVCAR-4 ovarian was 100%; in the experiment on SK-OV-3 ovarian, 101%; in the experiment on IGROV1 ovarian, 102%; in the experiment with OVCAR-3 ovarian, 110%; in the experiment with HS 578T breast, 101%; in the experiment on NCI/ADR-RES ovarian it was 103%.
As for `CCOc1c(C#N)nnc2c(C#N)c(NC(=O)c3ccccc3)nn12`, the growth with SK-MEL-2 melanoma is 112%; in the experiment on EKVX NSCLC, 93.8%; in the experiment with SN12C renal, 100%; in the experiment on UO-31 renal it was 86.3%; in the experiment on TK-10 renal, 116%; in the experiment on ACHN renal it was 98.4%. For the same molecule, the growth is 93.7% in the experiment with CAKI-1 renal; 93.4% in the experiment on A498 renal; 102% in the experiment with CCRF-CEM leukemia; 111% in the experiment on RPMI-8226 leukemia; 93.8% in the experiment with OVCAR-8 ovarian; 110% in the experiment with OVCAR-4 ovarian. Besides, the growth in the experiment on SK-OV-3 ovarian was 97.1%; in the experiment with IGROV1 ovarian, 101%; in the experiment on OVCAR-3 ovarian, 106%; with HS 578T breast, 99.8%; with NCI/ADR-RES ovarian it was 100%.
